PubChem BioAssay
Activity calls are given as the source filed them.

Key:
[1] = test system: Plasmodium falciparum Sir2 (PF13_0152, Sir2A); assay: Plasmodium falciparum Sir2A binding compounds – biochemical, small-molecule microarray, 635 nm fluorescence, primary screen (AID 1098); settings: fluorescence 635 nm, higher = more signal;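 note: score merges spot fluorescence intensity with its signal-to-noise ratio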
[2] = probe aDKK1 binding to arrayed compounds – biochemical, biotinylated probe, 635/667 nm fluorescence, primary screen (AID 1099); settings: small-molecule microarray, higher = more signal;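 note: score merges 667nm spot fluorescence with signal to noise across triplicate slides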
[3] = probe aCHRDL2 binding to arrayed compounds – biochemical, biotinylated probe, 635/667 nm fluorescence, primary screen (AID 1100); settings: small-molecule microarray, higher = more signal
[4] = change in splice reporter luminescence, either direction, cell-based, HEK293, spliceosome inhibition project, primary screen (AID 1101); settings: HEK293 splicing luciferase reporter, 24 h, higher = more signal, called active from +8 up or from −8 down;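 note: HEK293 cells carrying a splicing-competent luciferase reporter gene; test concentration not given here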
[5] = biological target: Fibroblast growth factor 10 (Homo sapiens) (UniProt O15520); assay: compounds binding fibroblast growth factor 10 – biochemical, small-molecule microarray, 635 nm fluorescence, primary screen (AID 1102); settings: FGF10 binding, fluorescence 635 nm, higher = more signal
[6] = test system: glycogen synthase kinase-3 (GSK3A per assay name; protocol says GSK3B); assay: compounds binding glycogen synthase kinase-3 – biochemical, small-molecule microarray, 635 nm fluorescence, GSK3A, primary screen (AID 1103); settings: fluorescence 635 nm, higher = more signal; note: the record names both GSK3A and GSK3B
[7] = biological target: Epidermal growth factor receptor (Homo sapiens) (UniProt P00533); assay: compounds binding epidermal growth factor receptor – biochemical, small-molecule microarray, 635 nm fluorescence, primary screen (AID 1104); settings: EGFR binding, higher = more signal;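 note: score merges 667 nm emission intensity with spot signal to noise over triplicate slides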
[8] = biological target: Follistatin-related protein 3 (Homo sapiens) (UniProt O95633); assay: compounds binding follistatin-related protein 3 – biochemical, small-molecule microarray, 635 nm fluorescence, primary screen (AID 1105); settings: FSTL3 binding, higher = more signal;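 note: score merges emission near 667 nm and signal to noise per printed spot across three slides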
[9] = biological target: Dickkopf-related protein 1 (Homo sapiens) (UniProt O94907); assay: small molecules binding DKK1 protein – biochemical, small-molecule microarray, 635 nm fluorescence scan, primary screen (AID 1106); settings: higher = more signal;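 note: score merges emission near 667 nm with signal to noise over three replicate slides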
[10] = test system: Inhibin beta A chain (activin A); assay: small molecules binding activin A – biochemical, small-molecule microarray, 635 nm fluorescence scan, primary screen (AID 1107); settings: INHBA, higher = more signal;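 note: mouse activin A protein probed at 4.33 µg/mL on printed slides; score merges bound-protein fluorescence near 667 nm with spot signal-to-noise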
[11] = test system: Human papillomavirus type 1a protein E7 (residues 44-93); assay: small molecules binding HPV E7 44-93 – biochemical, small-molecule microarray, residues 44-93, 635 nm fluorescence, primary screen (AID 1108); settings: fluorescence 635 nm, higher = more signal;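 note: E7 fragment applied at 1 µg/mL in TBST for 1 h at 4 C; score combines spot fluorescence with its signal to noise ratio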
[12] = hepatitis C replication reporter changes, two-sided – Huh7 cells, luciferase reporter, HCV replication inhibitor project, primary screen (AID 1109); settings: Huh7 HCV replicon luciferase reporter, 48 h; higher = more signal;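 note: huh7 hepatoma cells harbouring a luciferase neomycin HCV replicon reporter; luciferase luminescence as measure of HCV replicon replication; test concentration not given here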
[13] = biological target: Left-right determination factor 2 (Homo sapiens) (UniProt O00292); assay: small molecules binding LEFTY2 protein – biochemical, small-molecule microarray, 635 nm fluorescence scan, primary screen (AID 1110); settings: higher = more signal
[14] = biological target: Calmodulin-1 (Homo sapiens) (UniProt P0DP23); assay: small molecules binding calmodulin-1 with EGTA – biochemical, small-molecule microarray, Cy5-labelled CALM1, profiling panel (AID 1111); settings: Cy5-CALM1 binding fluorescence, higher = more signal;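 note: labelled calmodulin applied in Tris saline Tween buffer holding calcium plus EGTA and DTT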
[15] = biological target: Calmodulin-1 (Homo sapiens) (UniProt P0DP23); assay: small molecules binding Ca-loaded calmodulin-1 – biochemical, small-molecule microarray, Cy5-labelled CALM1, plus calcium, artefact control for SMM control-protein annotation, profiling panel (AID 1112); settings: Cy5-CALM1 binding fluorescence, higher = more signal;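 note: score merges spot fluorescence with signal to noise from triplicate slides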
[16] = probe aWnt5a binding to arrayed compounds – biochemical, biotinylated probe, 635/667 nm fluorescence, primary screen (AID 1113); settings: small-molecule microarray, higher = more signal;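 note: score merges 667 nm fluorescence intensity with signal-to-noise per printed feature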
[17] = probe aShh binding to arrayed compounds – biochemical, biotinylated probe, 635/667 nm fluorescence, primary screen (AID 1114); settings: small-molecule microarray, higher = more signal;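 note: probe is biotin-labelled aShh protein from a stem cell growth factor screen; measures binding of labelled protein to compounds printed on the slide; score merges feature fluorescence at 667 nm with signal-to-noise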
[18] = probe aNog binding to arrayed compounds – biochemical, biotinylated probe, 635/667 nm fluorescence, primary screen (AID 1115); settings: small-molecule microarray, higher = more signal;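 note: probe is biotinylated aNog protein used at 0.15 µg/mL for 1 h at 4 C; z-score combines 667 nm fluorescence of each spot with its signal to noise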
[19] = biological target: Torsin-1A-interacting protein 1 (Homo sapiens) (UniProt Q5JTV8); assay: compound microarray binding of lysate hLAP1 – cell lysate, small-molecule microarray, COS7 lysate, 635/667 nm fluorescence, primary screen (AID 1116); settings: 635 nm fluorescence, higher = more signal
[20] = biological target: Alpha-bungarotoxin (Bungarus multicinctus) (UniProt P60615); assay: compounds binding labelled alpha-BTX control protein – biochemical, small-molecule microarray, Alexa647 label, 635/667 nm fluorescence, artefact control for SMM control protein annotation, profiling panel (AID 1117); settings: alpha-BTX-A647 binding fluorescence, higher = more signal
Alpha-bungarotoxin (Bungarus multicinctus), sequence (P60615 whole entry, looked up): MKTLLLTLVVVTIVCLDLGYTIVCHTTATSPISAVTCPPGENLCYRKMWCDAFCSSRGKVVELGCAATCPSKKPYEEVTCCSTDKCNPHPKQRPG

Follistatin-related protein 3 (Homo sapiens), sequence (O95633 whole entry, looked up): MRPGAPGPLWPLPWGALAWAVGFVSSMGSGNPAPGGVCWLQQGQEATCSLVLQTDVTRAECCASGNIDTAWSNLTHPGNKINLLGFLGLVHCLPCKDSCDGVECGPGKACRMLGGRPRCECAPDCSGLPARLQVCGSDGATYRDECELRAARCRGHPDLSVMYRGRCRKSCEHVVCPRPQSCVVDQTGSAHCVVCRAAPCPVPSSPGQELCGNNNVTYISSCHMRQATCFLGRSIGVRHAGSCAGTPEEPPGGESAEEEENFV
Dickkopf-related protein 1 (Homo sapiens), sequence (O94907 whole entry, looked up): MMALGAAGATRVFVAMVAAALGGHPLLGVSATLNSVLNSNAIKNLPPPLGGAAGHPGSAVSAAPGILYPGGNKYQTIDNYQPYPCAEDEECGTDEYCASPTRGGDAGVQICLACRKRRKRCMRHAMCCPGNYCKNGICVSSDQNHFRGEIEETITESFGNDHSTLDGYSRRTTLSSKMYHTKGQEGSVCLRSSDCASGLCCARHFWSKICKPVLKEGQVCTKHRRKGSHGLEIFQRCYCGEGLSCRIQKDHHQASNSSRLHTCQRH
Fibroblast growth factor 10 (Homo sapiens), sequence (O15520 whole entry, looked up): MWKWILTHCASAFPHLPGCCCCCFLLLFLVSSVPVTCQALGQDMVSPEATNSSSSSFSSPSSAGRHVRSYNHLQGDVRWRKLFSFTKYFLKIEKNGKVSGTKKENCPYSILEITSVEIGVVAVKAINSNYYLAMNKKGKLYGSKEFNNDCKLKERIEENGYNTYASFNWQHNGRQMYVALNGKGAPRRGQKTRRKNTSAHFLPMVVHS
Epidermal growth factor receptor (Homo sapiens), sequence (P00533 whole entry, looked up): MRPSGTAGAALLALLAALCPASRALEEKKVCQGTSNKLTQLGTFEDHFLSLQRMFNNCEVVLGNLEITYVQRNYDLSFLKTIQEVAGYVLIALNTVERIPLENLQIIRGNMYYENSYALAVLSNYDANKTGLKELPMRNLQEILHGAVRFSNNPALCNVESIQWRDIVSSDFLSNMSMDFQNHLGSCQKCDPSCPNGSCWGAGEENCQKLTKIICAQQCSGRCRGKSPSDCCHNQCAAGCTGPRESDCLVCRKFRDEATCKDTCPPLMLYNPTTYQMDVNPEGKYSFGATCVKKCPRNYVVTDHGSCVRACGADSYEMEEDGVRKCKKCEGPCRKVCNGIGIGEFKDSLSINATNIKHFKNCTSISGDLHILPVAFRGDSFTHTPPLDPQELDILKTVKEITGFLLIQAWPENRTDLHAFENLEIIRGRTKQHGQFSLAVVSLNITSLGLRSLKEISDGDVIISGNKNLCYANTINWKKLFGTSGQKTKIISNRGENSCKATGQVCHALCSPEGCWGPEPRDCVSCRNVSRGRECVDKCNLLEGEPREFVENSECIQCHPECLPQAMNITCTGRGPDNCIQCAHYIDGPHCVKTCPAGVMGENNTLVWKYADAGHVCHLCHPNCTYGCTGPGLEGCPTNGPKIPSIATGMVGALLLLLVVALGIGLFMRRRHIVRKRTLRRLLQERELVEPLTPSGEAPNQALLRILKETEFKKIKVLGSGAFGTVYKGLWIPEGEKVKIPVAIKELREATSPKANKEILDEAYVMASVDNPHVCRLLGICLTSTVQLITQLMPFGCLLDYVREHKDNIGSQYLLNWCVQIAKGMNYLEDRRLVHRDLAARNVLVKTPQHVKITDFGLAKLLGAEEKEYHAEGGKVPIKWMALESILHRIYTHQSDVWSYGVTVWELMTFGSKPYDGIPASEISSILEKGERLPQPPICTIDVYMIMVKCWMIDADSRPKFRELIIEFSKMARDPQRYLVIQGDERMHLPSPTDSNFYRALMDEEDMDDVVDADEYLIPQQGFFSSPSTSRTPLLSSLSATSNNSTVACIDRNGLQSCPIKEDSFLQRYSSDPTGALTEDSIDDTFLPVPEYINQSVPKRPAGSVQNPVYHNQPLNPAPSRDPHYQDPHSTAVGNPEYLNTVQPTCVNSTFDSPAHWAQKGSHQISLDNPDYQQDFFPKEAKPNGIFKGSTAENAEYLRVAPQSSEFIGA
Left-right determination factor 2 (Homo sapiens), sequence (O00292 whole entry, looked up): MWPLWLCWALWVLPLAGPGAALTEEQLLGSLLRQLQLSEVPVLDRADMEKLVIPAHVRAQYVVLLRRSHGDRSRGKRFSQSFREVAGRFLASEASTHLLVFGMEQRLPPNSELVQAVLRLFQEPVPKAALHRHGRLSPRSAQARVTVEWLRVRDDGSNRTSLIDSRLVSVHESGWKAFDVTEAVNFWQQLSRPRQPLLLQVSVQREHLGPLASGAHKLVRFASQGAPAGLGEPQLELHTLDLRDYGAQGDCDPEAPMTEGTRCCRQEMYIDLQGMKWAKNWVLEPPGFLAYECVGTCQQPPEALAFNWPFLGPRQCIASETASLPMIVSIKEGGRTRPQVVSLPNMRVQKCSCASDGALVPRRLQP
Torsin-1A-interacting protein 1 (Homo sapiens), sequence (Q5JTV8 whole entry, looked up): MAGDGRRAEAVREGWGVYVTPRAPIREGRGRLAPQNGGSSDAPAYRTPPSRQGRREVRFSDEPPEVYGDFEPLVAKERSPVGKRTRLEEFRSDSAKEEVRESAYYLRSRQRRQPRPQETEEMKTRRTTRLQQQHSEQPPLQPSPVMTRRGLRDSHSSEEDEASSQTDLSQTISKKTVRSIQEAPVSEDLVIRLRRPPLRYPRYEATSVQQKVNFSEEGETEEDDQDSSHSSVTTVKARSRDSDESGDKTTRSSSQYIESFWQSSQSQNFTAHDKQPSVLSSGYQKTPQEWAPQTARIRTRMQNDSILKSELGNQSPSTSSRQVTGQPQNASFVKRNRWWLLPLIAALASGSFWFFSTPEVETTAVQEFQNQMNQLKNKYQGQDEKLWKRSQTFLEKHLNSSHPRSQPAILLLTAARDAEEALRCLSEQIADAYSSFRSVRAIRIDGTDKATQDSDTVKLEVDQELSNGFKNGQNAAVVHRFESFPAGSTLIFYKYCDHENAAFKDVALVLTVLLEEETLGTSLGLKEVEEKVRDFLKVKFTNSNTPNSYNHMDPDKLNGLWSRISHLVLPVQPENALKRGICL

SMILES	composite z-score [1]	composite z-score [2]	composite z-score [3]	z-score [4]	composite z-score [5]	composite z-score [6]	composite z-score [7]	composite z-score [8]	composite z-score [9]	composite z-score [10]	composite z-score [11]	z-score [12]	composite z-score [13]	composite z-score [14]	composite z-score [15]	composite z-score [16]	composite z-score [17]	composite z-score [18]	composite z-score [19]	composite z-score [20]
COc1ccc(C#Cc2ccc3c(c2)[C@]2(C(=O)N3)[C@H](C(=O)N3CCc4cc(OC)c(OC)cc4C3)[C@H]3C(=O)O[C@H](c4ccccc4)[C@H](c4ccccc4)N3[C@@H]2c2ccc(OCCO)cc2)cc1	1.07	-0.029	-0.13	0.8 (inactive)	1.29	1.27	0.504	1.08	0.671	0.0787	1.39	-0.864	0.483	0.861	-0.0312	0.027	0.0469	-0.551	0.692	0.992
CN1C(=O)C2C(C1=O)C1C=C(c3ccc(CO)cc3)C2C(C2CC2)N1Cc1cc2c(cc1Br)OCO2 (stereo not given)	1.65	0.0878	0.886	0.0287 (inactive)	0.966	1.14	0.482	1.22	0.334	1.22	1.36	-1.11	0.72	1.68	0.6	-0.027	-0.0866	1.04	2.24	1.73
CCCC[C@@H]1C[C@H]1[C@@H](NC(=O)c1ccco1)c1ccccc1	-1.69	-0.145	1.01	0.00344 (inactive)	-1.01	-1.31	-2.01	-1.63	-2.05	0.735	-1.35	-2.26	-2.75	-0.352	0.479	-0.258	0.108	-0.218	-1.63	-0.703
CN1C(=O)C2C=CC(C(O)C(c3ccccc3)c3ccccc3)N(Nc3ccccc3)C2C1=O (stereo not given)	0.929	0.724	0.883	0.559 (inactive)	1.11	1.32	0.247	1.07	-0.138	0.596	1.42	-1.13	-0.0076	1.29	0.567	0.137	0.216	0.713	0.597	1.34
COc1ccc([Si](C)(C)[C@@H]2[C@@H](CCn3cc([C@H](O)c4ccccc4)nn3)O[C@]3(C(=O)N(C)c4ccccc43)[C@H]2C)cc1	0.839	-0.202	0.28	0.0848 (inactive)	0.0782	0.11	0.0033	-0.291	0.0052	0.283	-0.0859	-2.32	0.0661	-0.069	-0.288	-0.197	-0.0769	-0.223	-0.173	0.0489
O=C1OCC=C[C@H]2OC34C=CCN(Cc5ccccc5)C(=O)[C@H]3N(CCCO)C(=O)[C@@H]4[C@@H]12 (stereo not given in full)	0.995	1.16	0.907	-0.589 (inactive)	0.0676	0.301	-0.692	0.37	-0.896	1.22	1.22	-0.789	-0.406	1.19	0.918	0.0474	0.63	0.134	0.627	-0.162
CCOC(=O)N1C(c2ccc(OCCCO)cc2)=NC(C(=O)OC)N1C(=O)OCC (stereo not given)	0.587	-0.164	0.0258	-0.641 (inactive)	0.909	1.28	0.431	1.39	0.471	-0.298	1.38	-3.72	0.537	1.25	0.127	-0.0685	-0.279	0.0036	0.935	0.439
CCOC(=O)C[C@H]1[C@H](OC(=O)c2cc3ccccc3oc2=O)[C@@H](NC(=O)c2ccc3ccccc3c2)c2cc(OCCCO)ccc2N1C(=O)c1ccccc1	1.38	-0.151	-0.413	-1.28 (inactive)	1.41	0.939	0.348	0.906	0.486	0.447	1.39	-0.593	0.129	-0.0786	-0.337	-0.12	0.214	-0.0863	0.739	0.43
C=C(/C(=C/C[C@@H](OC(C)=O)c1ccc(CO)o1)c1cnc2ccccc2c1)C(C)C	1.18	-0.198	-0.541	-0.541 (inactive)	1.66	1.32	0.792	1.45	1.24	1.39	1.09	-2.37	1.06	0.384	-1.12	-0.0346	0.123	0.153	1.24	0.818
CN1C(=O)C2C=CC(C(O)c3ccccc3)N(NC(=O)OC(C)(C)C)C2C1=O (stereo not given)	0.782	0.153	0.455	1.54 (inactive)	0.35	0.459	-0.043	-0.0889	-0.237	0.375	1.32	0.316	-0.474	0.347	-0.197	-0.1	-0.221	0.401	0.452	0.966
O=C1OCC=C[C@H]2OC34C=CCN(c5ccc(Cl)cc5)C(=O)[C@H]3N(CCCO)C(=O)[C@@H]4[C@@H]12 (stereo not given in full)	-0.0096	-0.477	0.673	-0.915 (inactive)	-0.742	-1.19	-0.781	-0.551	-1.32	1.23	-0.0068	-0.483	-0.59	-0.268	0.954	-0.15	-0.0769	-0.345	-0.0862	-0.43
